Data: PubChem BioAssay AID1159580 (chemical genetic matrix, 2015)
“And” between values parts separate entries of the source, which are not always exact repeats. Identical values can stand only once. Among all 5,500 compounds or so, about 2,000 (36%) were called active. Not shown: some 18% with an inconclusive outcome. No stated cut-off is given here; in the data, active means normalized growth mostly below about 0.91 (no sharp cut-off); inconclusive means no clear call, values can overlap the other calls; inactive means mostly above about 0.92. The list shows a part of the results.

Experiment: chemical genetic growth profiling, strain panel (AID 1159580);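 further: tested at 20 µM; growth read once vehicle control cultures reached saturation at 30 °C; 1 = growth at the plate median or of vehicle wells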
Settings: S. cerevisiae deletion strains, growth OD

Measured: normalized growth

NC(N)=NS(=O)(=O)c1ccc(N)cc1
inactive: locus YAL021C, strain ccr4, stronger effect = lower value 0.976 | locus YAL026C, strain drs2, stronger effect = lower value 0.991 | locus YAL030W, strain snc1, stronger effect = lower value 0.979 | locus YBL061C, strain skt5, stronger effect = lower value 0.991 | locus YBR009C, strain hhf1, stronger effect = lower value 0.981 | locus YBR021W, strain FUR4, stronger effect = lower value 1.02 | locus YBR023C, strain chs3, stronger effect = lower value 0.981 | locus YBR171W, strain sec66, stronger effect = lower value 0.994 | locus YBR229C, strain ROT2, stronger effect = lower value 1.01 | locus YBR231C, strain swc5, stronger effect = lower value 0.993 | locus YBR279W, strain paf1, stronger effect = lower value 0.986 | locus YCL011C, strain gbp2, stronger effect = lower value 0.981 | locus YCL016C, strain dcc1, stronger effect = lower value 0.983 | locus YCL029C, strain bik1, stronger effect = lower value 1 | locus YCL061C, strain MRC1, stronger effect = lower value 1.01 | locus YCL069W, strain vba3, stronger effect = lower value 0.991 | locus YCR088W, strain abp1, stronger effect = lower value 0.992 | locus YDL005C, strain med2, stronger effect = lower value 0.987 | locus YDL035C, strain GPR1, stronger effect = lower value 1.02 | locus YDL040C, strain nat1, stronger effect = lower value 0.975 | locus YDL074C, strain BRE1, stronger effect = lower value 1.04 | locus YDL101C, strain DUN1, stronger effect = lower value 1.02 | locus YDL134C, strain PPH21, stronger effect = lower value 1.01 | locus YDL185W, strain tfp1, stronger effect = lower value 1 | locus YDL192W, strain arf1, stronger effect = lower value 0.996 | locus YDR001C, strain nth1, stronger effect = lower value 0.99 | locus YDR069C, strain doa4, stronger effect = lower value 0.986 | locus YDR101C, strain arx1, stronger effect = lower value 0.995 | locus YDR137W, strain rgp1, stronger effect = lower value 1.03 | locus YDR150W, strain NUM1, stronger effect = lower value 1.02 | locus YDR159W, strain sac3, stronger effect = lower value 0.992 | locus YDR162C, strain NBP2, stronger effect = lower value 1.01 | locus YDR195W, strain ref2 0.934 | locus YDR297W, strain sur2, stronger effect = lower value 0.984 | locus YDR318W, strain mcm21, stronger effect = lower value 0.998 | locus YDR334W, strain swr1, stronger effect = lower value 0.979 | locus YDR335W, strain msn5, stronger effect = lower value 0.992 | locus YDR388W, stronger effect = lower value 0.999 | locus YDR392W, strain spt3, stronger effect = lower value 0.99 | locus YDR502C, strain sam2, stronger effect = lower value 0.997 | locus YEL003W, strain gim4, stronger effect = lower value 0.99 | locus YEL037C, strain rad23, stronger effect = lower value 0.983 | locus YEL061C, strain CIN8 (second series), stronger effect = lower value 0.974 | locus YEL061C, strain CIN8, stronger effect = lower value 1.01 | locus YER015W, strain faa2, stronger effect = lower value 0.985 | locus YER016W, strain bim1, stronger effect = lower value 0.987 | locus YER110C, stronger effect = lower value 0.993 | locus YER111C, strain swi4, stronger effect = lower value 0.993 | locus YER155C, strain BEM2 (second series), stronger effect = lower value 0.987 | locus YER155C, strain BEM2, stronger effect = lower value 1.01 | locus YER167W, strain BCK2, stronger effect = lower value 1 | locus YFR010W, strain ubp6, stronger effect = lower value 0.99 | locus YGL078C, strain dbp3, stronger effect = lower value 0.987 | locus YGL086W, strain mad1, stronger effect = lower value 1.01 | locus YGL167C, strain pmr1, stronger effect = lower value 0.987 | locus YGL173C, strain kem1, stronger effect = lower value 0.988 | locus YGL227W, strain vid30, stronger effect = lower value 0.974 | locus YGL240W, strain doc1, stronger effect = lower value 0.997 | locus YGL248W, strain PDE1, stronger effect = lower value 1.03 | locus YGL253W, strain hxk2, stronger effect = lower value 0.986 | locus YGR078C, strain PAC10, stronger effect = lower value 1.04 | locus YGR135W, strain pre9, stronger effect = lower value 0.989 | locus YGR252W, strain gcn5, stronger effect = lower value 0.963 | locus YHR013C, strain ard1, stronger effect = lower value 0.961 | locus YHR027C, strain rpn1, stronger effect = lower value 0.976 | locus YHR030C, strain SLT2, stronger effect = lower value 1.01 and 0.978 | locus YHR079C, strain IRE1 (second series), stronger effect = lower value 0.99 | locus YHR079C, strain IRE1, stronger effect = lower value 0.97 | locus YHR094C, strain hxt1, stronger effect = lower value 0.988 | locus YHR129C, strain ARP1, stronger effect = lower value 1.02 | locus YHR142W, strain chs7, stronger effect = lower value 0.988 | locus YHR200W, strain rpn10, stronger effect = lower value 0.985 | locus YIL066C, strain RNR3, stronger effect = lower value 1.03 | locus YIL073C, strain SPO22, stronger effect = lower value 0.989 | locus YIL125W, strain kgd1, stronger effect = lower value 0.989 | locus YIR030C, strain dcg1, stronger effect = lower value 0.994 | locus YJL092W, strain hpr5, stronger effect = lower value 0.991 | locus YJL095W, strain BCK1 (second series), stronger effect = lower value 0.988 | locus YJL095W, strain BCK1, stronger effect = lower value 1.05 and 0.986 | locus YJL115W, strain asf1, stronger effect = lower value 0.966 | locus YJL129C, strain trk1, stronger effect = lower value 0.984 | locus YJL134W, strain LCB3, stronger effect = lower value 1 | locus YJL154C, strain vps35, stronger effect = lower value 0.986 | locus YJL164C, strain tpk1, stronger effect = lower value 0.984 | locus YJL166W, strain qcr8, stronger effect = lower value 0.98 | locus YJL168C, strain set2, stronger effect = lower value 0.996 | locus YJL187C, strain SWE1 (second series), stronger effect = lower value 1.03 | locus YJL187C, strain SWE1, stronger effect = lower value 0.989 | locus YJR043C, strain POL32, stronger effect = lower value 1.05
